This is an account of results in PubChem BioAssay (NCATS).

Experiment [1] relates to Zika virus NS2B-NS3 protease (unlinked complex). Put plainly: Primary screen GU Rhodamine qHTS for Zika virus inhibitors: Unlinked NS2B-NS3 protease assay (AID 1347159). Also: nearly all actives have a fitted effect of over 60% in size. The procedure, abridged:
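Noncovalent NS2B hydrophilic domain/NS3 protease complex (25 nM final) in 10 mM Tris-HCl pH 8.0, 0.01% Tween 20, preincubated 15 min with compounds (up to 114 microM), then 1.5 microM Rhodamine110 substrate. Fluorescence change over 15 min fitted to 4-parameter Hill.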
A general note: In qHTS, concentration-response curves come from the screen itself.

Experiment [2] has as its system Zika virus NS2B-NS3 protease (linked construct). As to the kind of experiment: Primary screen NINDS Rhodamine qHTS for Zika virus inhibitors (AID 1347160). Also: nearly all actives have a fitted effect of over 55% in size. The essentials: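 Purified NS2B-NS3 protease with the NS2B hydrophilic domain joined by a flexible linker (25 nM) in 10 mM Tris-HCl pH 8.0, 0.01% Tween 20, preincubated 15 min at RT with compound; Rhodamine110 peptide substrate 1.5 µM; fluorescence change over 15 min; 4-parameter Hill fit.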

Records with an inconclusive call do not appear. Values without a mark were called inactive. Activity calls are given as the source filed them. Calls follow the shape of the dose curve; as a rule, active = well fitted inhibition curve with a large enough effect; inconclusive = small, poorly fitted or top-dose-only effect; inactive = no such curve, though single readings can be large or run the other way.
% is scaled to controls: 0 for no effect and ±100 for the full control effect; potency is read from the fitted curve at half-maximal effect.

For the compound `COc1ccccc1NC(=O)OCC1CCN(C(=O)OC(C)(C)C)CC1`, the Potency result in experiment [1] and in experiment [2] was “inactive” in each case.
Consider `O=C(Nc1ccc(-c2ccncc2)cc1)N[C@H](CO)c1ccccc1`, for which the Potency entry in experiment [1] and in experiment [2] was “inactive” throughout.
Turning to `Cc1cc(NC(=O)Nc2ccc(F)c(F)c2)n(-c2ccccc2)n1`, the Potency entry in experiment [1] and in experiment [2] was “inactive” throughout.
Regarding `COC(=O)[C@@]1(c2ccc(C)cc2)C[C@H]1CN1CCC(O)(c2ccccc2)CC1`, the Potency result in experiment [1] and in experiment [2] was “inactive” throughout.
As to `CC(=O)OC[C@@]12C(=O)C[C@@H](C)[C@]3(C[C@@H](c4ccoc4)O[C@H]3OC(C)=O)[C@H]1CCC[C@]21CO1`, the Potency result in experiment [1] and in experiment [2] was “inactive” throughout.
As for `C[C@@H]1O[C@@H](O[C@H]2[C@H](O)[C@@H](O)[C@H](O[C@H]3[C@H](O[C@H]4CC[C@@]5(C)C(=CC[C@@H]6C5CC[C@]5(C)[C@@H]7[C@H](C[C@@H]65)O[C@]5(CC[C@@](C)(CO[C@@H]6O[C@H](CO)[C@@H](O)[C@H](O)[C@H]6O)O5)[C@H]7C)C4)O[C@H](CO)[C@@H](O)[C@@H]3O)O[C@@H]2CO)[C@H](O)[C@H](O)[C@H]1O` (some centres undefined), the Potency entry in experiment [1] and in experiment [2] was “inactive” in each case.
Take `C=CC(C)(O)C(O)CC1C(C)(O)C(O)C(O)C2C(C)(C)CCCC21C` (centres undefined): the Potency entry in experiment [1] and in experiment [2] was “inactive” each time.
As for `C=CC1C(OC2OC(CO)C(O)C(O)C2O)OC=C(C(=O)OC)C1CC1CC(=O)CC(CCc2ccc(O)cc2)O1` (centres undefined), the Potency entry in experiment [1] and in experiment [2] was “inactive” throughout.
For the compound `CC1CC(O)C2(OC1=O)OC1C(O)C3C4CCC5CC(OC6OC(CO)C(O)C(O)C6OC6OC(C)C(O)C(O)C6O)CCC5(C)C4CCC3(C)C1C2C` (centres undefined), the Potency result in experiment [1] and in experiment [2] was “inactive” in each case.
Take `CC(C)NCC(C(=O)N1CCN(c2ncnc3c2C(C)CC3O)CC1)c1ccc(Cl)cc1` (centres undefined): the Potency result in experiment [1] and in experiment [2] was “inactive” each time.
With `C[C@@H]1O[C@@H](O[C@@H]2[C@@H](O[C@@H]3O[C@@H](C)[C@H](O[C@@H]4OC[C@H](O)[C@H](O[C@@H]5OC[C@@H](O)[C@H](O)[C@H]5O)[C@H]4O)[C@@H](O[C@@H]4OC[C@](O)(CO)[C@H]4O)[C@H]3O)[C@H](OC(=O)[C@]34CCC(C)(C)C[C@H]3C3=CCC5[C@@]6(C)C[C@H](O)[C@H](O[C@@H]7O[C@H](CO[C@@H]8OC[C@H](O)[C@H](O)[C@H]8O)[C@@H](O)[C@H](O)[C@H]7O)C(C)(C)C6CC[C@@]5(C)[C@]3(C)C[C@H]4O)OC[C@H]2O)[C@H](O)[C@H](O)[C@H]1O` (some centres undefined), the activity change, negative = inhibition in experiment [1] was 11.8% [at 19.1 µM]; in experiment [2] it was 1.34% [at 10.7 µM].
`CC1(C)C=CN2C(=O)C3=CCCN3C(=O)[C@@H]2C[C@@]12Nc1ccccc1C2=O`: the Potency result in experiment [1] and in experiment [2] was “inactive” throughout.
For the compound `C=C1[C@H](OC(C)=O)[C@H]2[C@@H](OC(C)=O)[C@](C)(OC(C)=O)C[C@]2(OC(C)=O)C(=O)[C@H](C)/C=C/C(C)(C)C(=O)[C@H](OC(=O)C(C)C)[C@H]1OC(C)=O`, the Potency result in experiment [1] and in experiment [2] was “inactive” in each case.
For `COc1cc(NC(=O)Nc2cccc(CNC(=O)O[C@H]3CCOC3)c2)ccc1-c1cnco1`, the Potency entry in experiment [1] and in experiment [2] was “inactive” each time.
Take `COc1cc(C(=O)NC2CCN(C)CC2)ccc1Nc1ncc2c(n1)N(C1CCCC1)CC(F)(F)C(=O)N2C`: the Potency result in experiment [1] and in experiment [2] was “inactive” in each case.
`CNS(=O)(=O)CC1CCC(N(C)c2ncnc3[nH]ccc23)CC1` (centres undefined): the Potency entry in experiment [1] and in experiment [2] was “inactive” in each case.
For `CC(C)=CCC[C@](C)(O[C@@H]1O[C@H](CO)[C@@H](O)[C@H](O)[C@H]1O)[C@H]1CC[C@]2(C)[C@@H]1[C@H](O)CC1[C@@]3(C)CC[C@H](O)C(C)(C)C3[C@@H](O[C@@H]3O[C@H](CO)[C@@H](O)[C@H](O)[C@H]3O[C@@H]3OC[C@@H](O)[C@H](O)[C@H]3O)C[C@]12C` (some centres undefined), the Potency result in experiment [1] and in experiment [2] was “inactive” throughout.
Consider `C=C(C(=O)OC)C1C(O)CC2(C)C(O)CCC(=O)C2C1O` (centres undefined), for which the Potency entry in experiment [1] and in experiment [2] was “inactive” each time.
Turning to `CC(=O)NC1C(OC(C)(C)C2CCC3(C)C=C(C4CCC5C4(C)CC(O)C4OC(C(C)(C)O)CCC45C)CCC3O2)OC(CO)C(O)C1O` (centres undefined), the Potency result in experiment [1] and in experiment [2] was “inactive” throughout.
Consider `Cc1[nH]nc(C(F)(F)F)c1Cc1sc2c(c1C(=O)N1C[C@](C)(O)CO1)c(=O)n(C)c(=O)n2C(C)C`, for which the Potency result in experiment [1] and in experiment [2] was “inactive” in each case.
Consider `CNC(=O)c1ccccc1Nc1nc(Nc2ccc(N3CCNCC3)cc2)ncc1Cl`, for which the Potency entry in experiment [1] and in experiment [2] was “inactive” each time.
On to `O=C(CC1C(=O)Nc2ccccc21)OC[C@H]1O[C@@H](OCCc2ccc(O)cc2)[C@H](O)[C@@H](O)[C@@H]1O` (some centres undefined), for which the Potency result in experiment [1] and in experiment [2] was “inactive” in each case.
With `C/C1=C\C[C@]2(C)C(=O)C(O)=C([C@H](C)CO)[C@H]2C/C=C(\C)[C@@H](O)CC/C(C)=C/CC1`, the Potency entry in experiment [1] and in experiment [2] was “inactive” throughout.
As to `CC(C)N(CCCCOCC(=O)NS(C)(=O)=O)c1cnc(-c2ccccc2)c(-c2ccccc2)n1`, the results for the Potency in experiment [1] and in experiment [2] were 7.94 µM (active) and 28.2 µM (active), respectively.
For the compound `Cc1nc(Nc2n[nH]c3c2CN(C(=O)NC(CN(C)C)c2ccccc2)C3(C)C)c2sccc2n1` (centres undefined), the Potency entry in experiment [1] and in experiment [2] was “inactive” in each case.
On to `OC[C@H]1O[C@@H](O[C@H]2[C@H](OCc3ccccc3)O[C@H](CO[C@@H]3OC[C@@H](O)[C@H](O)[C@H]3O)[C@@H](O)[C@@H]2O)[C@H](O)[C@@H](O)[C@@H]1O`, for which the Potency entry in experiment [1] and in experiment [2] was “inactive” each time.
`CC1OC(OC2C(CO)OC(OCC3OC(OC(=O)C45CCC(C)(C)CC4C4=CCC6C7(C)CCC(OC8OC(CO)C(O)C(OC9OC(CO)C(O)C(O)C9O)C8O)C(C)(C)C7CCC6(C)C4(C)CC5)C(O)C(O)C3O)C(O)C2O)C(O)C(O)C1OC1OC(CO)C(O)C(O)C1O` (centres undefined): the activity change, negative = inhibition in experiment [1] is 10.6% [at 19.1 µM]. In experiment [2], the outcome was “inactive [at 10.7 µM]”.
